Several values for one entry are separate records, joined by “and”; a condition that tells them apart may be missing. Equal values may be shown once. Compounds without any hit were thinned out: in the full panel of roughly 83,000, 20% have a hit.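 Cell lines were cultured in 96-well plates, exposed to a single compound concentration, and assessed for percent growth 48 hours later.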 Activity calls are given as the source filed them. Rule for the calls: active = growth percent below 10; inactive = the rest.
Assays:
Experiment in all cases: NCI-60 one-dose screen, 48 h (100 = growth as untreated, 0 = no growth, -100 = all killed)
NCI-H23 lung = tested on: NCI-H23 lung
NCI-H322M lung = tested on: NCI-H322M lung
HOP-62 NSCLC = tested on: HOP-62 NSCLC
NCI-H522 lung = tested on: NCI-H522 lung
A549/ATCC NSCLC = tested on: A549/ATCC NSCLC
786-0 renal = tested on: 786-0 renal
DU-145 prostate = tested on: DU-145 prostate
K-562 leukemia = tested on: K-562 leukemia
MALME-3M melanoma = tested on: MALME-3M melanoma
MDA-MB-231 breast = tested on: MDA-MB-231 breast
RXF 393 renal = tested on: RXF 393 renal
SF-268 CNS = tested on: SF-268 CNS
SF-295 CNS = tested on: SF-295 CNS
SF-539 CNS = tested on: SF-539 CNS
UACC-257 melanoma = tested on: UACC-257 melanoma
M14 melanoma = tested on: M14 melanoma
HCT-15 colon = tested on: HCT-15 colon
NCI-H460 lung = settings: 10 µM
NCI-H226 lung = settings: 10 µM
COLO 205 colon = settings: 10 µM

Measured: growth

Cn1c2nc3ccccc3c-2nc2ccccc21
inactive: NCI-H23 lung; 10 µM 94.1% and 91.3% | NCI-H322M lung; 10 µM 99.7% and 88.7% | HOP-62 NSCLC; 10 µM 80.5% and 85.1% | NCI-H522 lung; 10 µM 102% and 87.8% | A549/ATCC NSCLC; 10 µM 96.1% and 86.3% | 786-0 renal; 10 µM 96.6% and 94.4% | DU-145 prostate; 10 µM 94.4% and 95.7% | K-562 leukemia; 10 µM 121% and 94.7% | MALME-3M melanoma; 10 µM 116% and 115% | MDA-MB-231 breast; 10 µM 79.9% and 83.8% | RXF 393 renal; 10 µM 91% and 90.7% | SF-268 CNS; 10 µM 97% and 97.7% | SF-295 CNS; 10 µM 96.8% and 107% | SF-539 CNS; 10 µM 92.2% and 77.2% | UACC-257 melanoma; 10 µM 108% and 94.5% | M14 melanoma; 10 µM unless noted 108% and 100% | HCT-15 colon; 10 µM 94.9% and 85.2%

O=C1C=CC(=O)N1c1ccc(N2C(=O)C=CC2=O)cc1
inactive: NCI-H23 lung; 10 µM 91.3% | NCI-H322M lung; 10 µM 92.4% | HOP-62 NSCLC; 10 µM 86.8% | NCI-H460 lung 103% | A549/ATCC NSCLC; 10 µM 101% | 786-0 renal; 10 µM 103% | DU-145 prostate; 10 µM 122% | MALME-3M melanoma; 10 µM 85.7% | MDA-MB-231 breast; 10 µM 115% | SF-268 CNS; 10 µM 112% | SF-295 CNS; 10 µM 109% | SF-539 CNS; 10 µM 87% | UACC-257 melanoma; 10 µM 113% | M14 melanoma; 10 µM unless noted 98.3% | HCT-15 colon; 10 µM 91.4%
active: NCI-H522 lung; 10 µM -11.5% | K-562 leukemia; 10 µM -6.5%

CC(=O)O[C@H]1C(=O)[C@@]2(C)[C@H]([C@H](OC(=O)c3ccccc3)[C@]3(O)C[C@H](OC(=O)[C@H](O)[C@@H](NC(=O)c4ccccc4)c4ccccc4)C(C)=C1C3(C)C)[C@]1(OC(C)=O)CO[C@@H]1C[C@@H]2O
inactive: NCI-H23 lung; 0.01 µM 24.1% | NCI-H23 lung; 2.5 µM 23.2% | NCI-H23 lung; 5 µM 30.5% | NCI-H23 lung; 10 µM 40.3% and 34.8% | NCI-H322M lung; 0.01 µM 53.8% | NCI-H322M lung; 2.5 µM 30.7% | NCI-H322M lung; 5 µM 30.1% | NCI-H322M lung; 10 µM 21.2% and 30.1% | HOP-62 NSCLC; 0.01 µM 48.2% | HOP-62 NSCLC; 2.5 µM 12.5% | HOP-62 NSCLC; 5 µM 15.4% | NCI-H522 lung; 0.01 µM 22.1% | A549/ATCC NSCLC; 0.01 µM 31.4% | A549/ATCC NSCLC; 2.5 µM 18.5% | A549/ATCC NSCLC; 5 µM 21.2% | A549/ATCC NSCLC; 10 µM 47.3% and 29.9% | 786-0 renal; 0.01 µM 51.7% | 786-0 renal; 2.5 µM 17.7% | 786-0 renal; 5 µM 31% | 786-0 renal; 10 µM 42.2% and 42.3% | K-562 leukemia; 0.01 µM 10.7% | MALME-3M melanoma; 0.01 µM 52.3% | MALME-3M melanoma; 2.5 µM 51.7% | MALME-3M melanoma; 5 µM 61.6% | MALME-3M melanoma; 10 µM 52.5% and 62.6% | MDA-MB-231 breast; 0.01 µM 49.4% | SF-268 CNS; 0.01 µM 42.1% | SF-268 CNS; 2.5 µM 27.2% | SF-268 CNS; 5 µM 29.5% | SF-268 CNS; 10 µM 37.1% and 36.3% | SF-295 CNS; 0.01 µM 55.9% | UACC-257 melanoma; 0.01 µM 14.6% | UACC-257 melanoma; 2.5 µM 48.7% | UACC-257 melanoma; 5 µM 59.6% | UACC-257 melanoma; 10 µM 26.9% and 65% | M14 melanoma; 5 µM 19.5% | M14 melanoma; 10 µM 24.9% and 24.5% | HCT-15 colon; 0.01 µM 87.3% | HCT-15 colon; 2.5 µM 13.2% | HCT-15 colon; 5 µM 12.4%
active: NCI-H522 lung; 2.5 µM -12.4% | NCI-H522 lung; 5 µM 1.57% | DU-145 prostate; 0.01 µM -35.7% | DU-145 prostate; 2.5 µM -5.74% | DU-145 prostate; 5 µM -7.54% | DU-145 prostate; 10 µM -49.5% and -4.6% | K-562 leukemia; 2.5 µM 5.83% | K-562 leukemia; 5 µM 6.14% | K-562 leukemia; 10 µM -6.92% and 5.96% | MDA-MB-231 breast; 2.5 µM -6.11% | MDA-MB-231 breast; 5 µM 2.87% | RXF 393 renal; 0.01 µM 1.22% | RXF 393 renal; 2.5 µM -29.4% | RXF 393 renal; 5 µM -25.8% | SF-295 CNS; 2.5 µM 2.61% | SF-295 CNS; 5 µM 3.25% | SF-295 CNS; 10 µM 9.92% and 1.83% | SF-539 CNS; 0.01 µM -15.1% | SF-539 CNS; 2.5 µM -28.7% | SF-539 CNS; 5 µM -33.8% | SF-539 CNS; 10 µM -14.3% and -16.1% | M14 melanoma; 2.5 µM -1.65%
28.9% (inactive) and -25.2% (active): RXF 393 renal; 10 µM
-26.2% (active) and 11.5% (inactive): HCT-15 colon; 10 µM
-16.2% (active) and 11.8% (inactive): NCI-H522 lung; 10 µM
29.1% (inactive) and 5.06% (active): MDA-MB-231 breast; 10 µM
30.7% (inactive) and 6.92% (active): HOP-62 NSCLC; 10 µM

CN(CC(=O)O)c1ccc(/C=C/c2ccnc3ccccc23)cc1
inactive: NCI-H23 lung; 10 µM 99% | NCI-H322M lung; 10 µM 98.7% | HOP-62 NSCLC; 10 µM 83.5% | NCI-H522 lung; 10 µM 78.1% | A549/ATCC NSCLC; 10 µM 74.3% | 786-0 renal; 10 µM 95.8% | DU-145 prostate; 10 µM 97.7% | K-562 leukemia; 10 µM 50.5% | MALME-3M melanoma; 10 µM 99.2% | MDA-MB-231 breast; 10 µM 66.8% | RXF 393 renal; 10 µM 111% | SF-268 CNS; 10 µM 90.1% | SF-295 CNS; 10 µM 92.2% | SF-539 CNS; 10 µM 90.3% | UACC-257 melanoma; 10 µM 86.9% | M14 melanoma; 10 µM unless noted 90.3% | HCT-15 colon; 10 µM 84.5%

CN(C)c1ccc(/C=C/c2ccnc3ccccc23)cc1N
inactive: NCI-H23 lung; 10 µM 48.8% | NCI-H322M lung; 10 µM 85.1% | HOP-62 NSCLC; 10 µM 77.2% | NCI-H522 lung; 10 µM 56.6% | A549/ATCC NSCLC; 10 µM 72.6% | 786-0 renal; 10 µM 85.6% | DU-145 prostate; 10 µM 83.5% | K-562 leukemia; 10 µM 31.1% | MALME-3M melanoma; 10 µM 68% | MDA-MB-231 breast; 10 µM 46.1% | RXF 393 renal; 10 µM 80.9% | SF-268 CNS; 10 µM 87.4% | SF-295 CNS; 10 µM 74.8% | SF-539 CNS; 10 µM 76.9% | UACC-257 melanoma; 10 µM 58.7% | M14 melanoma; 10 µM unless noted 73.9% | HCT-15 colon; 10 µM 59.5%

COc1cccc(C(c2cc3c(cc2O)OCO3)N2CCOCC2)c1OC (stereo not given)
inactive: NCI-H23 lung; 10 µM 109% | NCI-H322M lung; 10 µM 101% | HOP-62 NSCLC; 10 µM 101% | NCI-H522 lung; 10 µM 94.8% | A549/ATCC NSCLC; 10 µM 99.9% | 786-0 renal; 10 µM 101% | DU-145 prostate; 10 µM 109% | K-562 leukemia; 10 µM 95.8% | MALME-3M melanoma; 10 µM 99.2% | MDA-MB-231 breast; 10 µM 97.7% | RXF 393 renal; 10 µM 103% | SF-268 CNS; 10 µM 95.8% | SF-295 CNS; 10 µM 99.7% | SF-539 CNS; 10 µM 96.5% | UACC-257 melanoma; 10 µM 98.4% | M14 melanoma; 10 µM unless noted 104% | HCT-15 colon; 10 µM 97.4%

O=C(O)c1ccccc1.[Ag]
active: NCI-H522 lung; 10 µM -25.1%
inactive: NCI-H23 lung; 10 µM 99.3% | NCI-H226 lung 104% | NCI-H322M lung; 10 µM 109% | HOP-62 NSCLC; 10 µM 108% | A549/ATCC NSCLC; 10 µM 54% | 786-0 renal; 10 µM 108% | DU-145 prostate; 10 µM 105% | K-562 leukemia; 10 µM 90.3% | MALME-3M melanoma; 10 µM 119% | MDA-MB-231 breast; 10 µM 89% | RXF 393 renal; 10 µM 106% | SF-268 CNS; 10 µM 97.1% | SF-295 CNS; 10 µM 99.7% | SF-539 CNS; 10 µM 106% | UACC-257 melanoma; 10 µM 93.6% | M14 melanoma; 10 µM unless noted 96.4% | HCT-15 colon; 10 µM 110%

S=C1SCN(CCc2ccccc2)CN1CCc1ccccc1
inactive: NCI-H23 lung; 10 µM 96.5% | NCI-H322M lung; 10 µM 86.5% | HOP-62 NSCLC; 10 µM 87.6% | NCI-H522 lung; 10 µM 58.6% | A549/ATCC NSCLC; 10 µM 90.8% | 786-0 renal; 10 µM 117% | DU-145 prostate; 10 µM 93% | K-562 leukemia; 10 µM 55.8% | MALME-3M melanoma; 10 µM 87.3% | MDA-MB-231 breast; 10 µM 99.3% | RXF 393 renal; 10 µM 91.8% | SF-268 CNS; 10 µM 106% | SF-295 CNS; 10 µM 93.4% | SF-539 CNS; 10 µM 115% | UACC-257 melanoma; 10 µM 71.6% | M14 melanoma; 10 µM unless noted 120% | HCT-15 colon; 10 µM 95.1%

Cn1ncc2cc3c(Nc4ccc(Cl)cc4)cccc3nc21
inactive: NCI-H23 lung; 10 µM 85.6% | NCI-H322M lung; 10 µM 104% | HOP-62 NSCLC; 10 µM 89.3% | NCI-H522 lung; 10 µM 83.8% | A549/ATCC NSCLC; 10 µM 80% | 786-0 renal; 10 µM 89.3% | DU-145 prostate; 10 µM 90% | K-562 leukemia; 10 µM 80.2% | MALME-3M melanoma; 10 µM 122% | MDA-MB-231 breast; 10 µM 81.7% | RXF 393 renal; 10 µM 90.5% | SF-268 CNS; 10 µM 85.5% | SF-295 CNS; 10 µM 87.6% | SF-539 CNS; 10 µM 90.7% | UACC-257 melanoma; 10 µM 100% | M14 melanoma; 10 µM unless noted 104% | HCT-15 colon; 10 µM 88.1%

COc1cc(N)ccc1Nc1c2ccccc2nc2ccccc12
inactive: COLO 205 colon 12.4%

Source: PubChem BioAssay (NCI)
